Holding throughout (assay): DAPPL (digital affinity profiling via proximity ligation, sequencing); 10 mM Tris-HCl pH 7.5, 50 mM NaCl, 1 mM DTT, 4% glycerol, room temperature, 30 min; GST-TFs on glutathione beads, 16-mer random dsDNA library, 0.1% formaldehyde crosslink after washing; high values mean tight binding
For one assay, the target named is T1, FLI1 (Homo sapiens, UniProt Q01543 1-452).
T1 sequence: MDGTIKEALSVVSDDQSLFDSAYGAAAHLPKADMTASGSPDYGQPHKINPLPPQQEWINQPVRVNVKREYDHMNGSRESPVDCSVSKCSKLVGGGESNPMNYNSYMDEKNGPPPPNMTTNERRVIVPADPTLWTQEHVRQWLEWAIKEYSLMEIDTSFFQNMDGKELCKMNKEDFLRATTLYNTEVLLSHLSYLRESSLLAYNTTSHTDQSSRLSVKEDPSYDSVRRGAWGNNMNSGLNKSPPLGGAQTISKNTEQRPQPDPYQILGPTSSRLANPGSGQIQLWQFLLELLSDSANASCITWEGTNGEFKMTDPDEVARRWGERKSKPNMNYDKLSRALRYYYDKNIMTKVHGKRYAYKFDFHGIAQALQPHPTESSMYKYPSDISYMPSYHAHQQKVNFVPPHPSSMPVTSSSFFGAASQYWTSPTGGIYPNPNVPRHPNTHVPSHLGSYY
Particulars: protein: recombinant; tags: N-terminal GST; dsDNA, one strand shown. In short, it runs like this: (§1)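 A tag-only sample was pooled with DNA-barcoded human transcription factors that had been expressed in yeast as GST fusions and captured on glutathione beads. The pools were incubated for 30 min at room temperature with 200 nmole of a random double-stranded 16-mer DNA library in Tris/NaCl/DTT/glycerol buffer, then washed, crosslinked with 0.1% formaldehyde, proximity-ligated (BsaI/T4 ligase, 1 h, 37 °C), PCR-amplified and sequenced on an Illumina NextSeq500. Binding signal is each hexamer's read frequency for a factor divided by its frequency for the tag-only sample.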

The target of a further assay is T2, ELK1 (Homo sapiens, UniProt P19419 1-428).
T2 sequence: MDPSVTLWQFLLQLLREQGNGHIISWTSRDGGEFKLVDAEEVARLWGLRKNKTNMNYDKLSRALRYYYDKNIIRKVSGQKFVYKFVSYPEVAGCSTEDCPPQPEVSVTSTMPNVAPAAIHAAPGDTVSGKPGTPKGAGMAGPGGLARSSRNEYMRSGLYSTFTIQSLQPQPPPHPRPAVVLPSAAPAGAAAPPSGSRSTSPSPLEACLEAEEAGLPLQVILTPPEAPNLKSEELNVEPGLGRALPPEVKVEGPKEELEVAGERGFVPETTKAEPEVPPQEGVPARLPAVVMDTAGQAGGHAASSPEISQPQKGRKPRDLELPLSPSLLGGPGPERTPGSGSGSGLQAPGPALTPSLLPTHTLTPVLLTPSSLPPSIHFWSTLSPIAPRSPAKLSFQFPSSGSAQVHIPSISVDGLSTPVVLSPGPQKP
Conditions: protein: recombinant; tags: N-terminal GST; dsDNA, one strand shown. In short, it runs like this: as §1

For another assay, the target named is T3, GABPA (Homo sapiens, UniProt Q06546 1-454).
T3 sequence: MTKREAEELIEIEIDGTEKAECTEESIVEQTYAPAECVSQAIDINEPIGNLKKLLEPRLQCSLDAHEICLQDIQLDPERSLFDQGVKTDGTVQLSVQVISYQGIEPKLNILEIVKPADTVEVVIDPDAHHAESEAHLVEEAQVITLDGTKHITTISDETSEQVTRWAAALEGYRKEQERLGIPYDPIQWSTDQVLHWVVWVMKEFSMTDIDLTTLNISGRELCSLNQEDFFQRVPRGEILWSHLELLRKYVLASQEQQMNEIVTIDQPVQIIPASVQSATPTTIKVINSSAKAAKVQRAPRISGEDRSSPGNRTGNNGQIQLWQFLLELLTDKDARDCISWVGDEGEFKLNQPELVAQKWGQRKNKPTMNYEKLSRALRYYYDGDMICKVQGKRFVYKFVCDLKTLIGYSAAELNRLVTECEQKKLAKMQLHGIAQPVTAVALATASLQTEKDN
Conditions: protein: recombinant; tags: N-terminal GST; dsDNA, one strand shown. A digest of the protocol: as §1

For the next assay, the target named is T4, ERG (Homo sapiens, UniProt P11308 1-479).
T4 sequence: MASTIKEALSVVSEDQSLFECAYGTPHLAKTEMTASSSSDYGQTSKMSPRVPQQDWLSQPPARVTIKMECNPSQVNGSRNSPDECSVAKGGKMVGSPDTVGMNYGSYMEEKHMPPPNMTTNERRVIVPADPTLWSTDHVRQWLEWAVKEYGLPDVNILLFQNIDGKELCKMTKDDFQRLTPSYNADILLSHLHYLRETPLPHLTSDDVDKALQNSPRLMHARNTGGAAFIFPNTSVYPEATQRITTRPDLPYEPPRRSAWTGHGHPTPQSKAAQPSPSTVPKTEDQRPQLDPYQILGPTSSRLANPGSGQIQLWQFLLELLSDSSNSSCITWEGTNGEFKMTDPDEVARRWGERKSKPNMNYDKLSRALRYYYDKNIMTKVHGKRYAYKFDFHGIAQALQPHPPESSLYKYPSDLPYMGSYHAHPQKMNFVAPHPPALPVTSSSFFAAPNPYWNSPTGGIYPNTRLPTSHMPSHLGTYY
Conditions: protein: recombinant; tags: N-terminal GST; dsDNA, one strand shown. A digest of the protocol:
as §1

The target in the next assay is ELF1 (Homo sapiens, UniProt P32519 1-619). Conditions: protein: recombinant; tags: N-terminal GST; dsDNA, one strand shown. In short, it runs like this: as §1
Sequence of ELF1 (P32519 whole entry): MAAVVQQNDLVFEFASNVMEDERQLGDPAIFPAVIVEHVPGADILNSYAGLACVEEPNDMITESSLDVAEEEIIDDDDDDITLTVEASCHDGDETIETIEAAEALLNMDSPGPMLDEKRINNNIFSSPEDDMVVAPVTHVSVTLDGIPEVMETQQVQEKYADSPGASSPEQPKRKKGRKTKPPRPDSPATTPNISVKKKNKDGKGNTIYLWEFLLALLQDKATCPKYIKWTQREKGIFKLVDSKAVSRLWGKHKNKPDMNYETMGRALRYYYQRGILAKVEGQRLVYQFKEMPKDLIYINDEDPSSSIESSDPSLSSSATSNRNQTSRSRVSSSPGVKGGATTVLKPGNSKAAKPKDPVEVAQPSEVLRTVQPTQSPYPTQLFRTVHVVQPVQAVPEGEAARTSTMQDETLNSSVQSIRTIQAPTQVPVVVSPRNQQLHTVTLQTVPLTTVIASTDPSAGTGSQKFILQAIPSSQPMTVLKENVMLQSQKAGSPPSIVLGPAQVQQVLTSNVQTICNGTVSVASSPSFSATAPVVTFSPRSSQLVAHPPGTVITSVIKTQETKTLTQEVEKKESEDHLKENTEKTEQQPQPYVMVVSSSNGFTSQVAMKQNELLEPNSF
A further assay has as its target T5, EHF (Homo sapiens, UniProt Q9NZC4 1-300).
T5 sequence: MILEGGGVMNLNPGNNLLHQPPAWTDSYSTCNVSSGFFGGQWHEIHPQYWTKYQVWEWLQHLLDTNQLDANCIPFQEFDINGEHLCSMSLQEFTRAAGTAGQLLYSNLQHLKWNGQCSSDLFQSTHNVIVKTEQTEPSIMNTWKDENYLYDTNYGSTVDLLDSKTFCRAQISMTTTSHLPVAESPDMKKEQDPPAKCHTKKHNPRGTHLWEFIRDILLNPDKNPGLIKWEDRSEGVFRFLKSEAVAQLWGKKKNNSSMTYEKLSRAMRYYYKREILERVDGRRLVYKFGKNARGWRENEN
Conditions: protein: recombinant; tags: N-terminal GST; dsDNA, one strand shown. In short, it runs like this: as §1

The target of another assay is SPI1 (Homo sapiens, UniProt P17947 1-270). Particulars: protein: recombinant; tags: N-terminal GST; dsDNA, one strand shown. A digest of the protocol:
as §1

The target of the next assay is SPIB (Homo sapiens, UniProt Q01892 1-262). Particulars: protein: recombinant; tags: N-terminal GST; dsDNA, one strand shown. In short, it runs like this: as §1
Sequence of SPIB (Q01892 whole entry): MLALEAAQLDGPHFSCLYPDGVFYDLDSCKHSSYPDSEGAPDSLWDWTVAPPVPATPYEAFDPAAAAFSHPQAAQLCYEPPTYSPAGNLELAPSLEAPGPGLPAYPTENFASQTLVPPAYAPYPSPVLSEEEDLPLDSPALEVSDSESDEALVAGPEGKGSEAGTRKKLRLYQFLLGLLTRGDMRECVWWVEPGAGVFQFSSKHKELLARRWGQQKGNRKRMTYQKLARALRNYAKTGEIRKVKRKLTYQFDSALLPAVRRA
A further assay concerns the target T6, ELK3 (Homo sapiens, UniProt P41970 1-407).
T6 sequence: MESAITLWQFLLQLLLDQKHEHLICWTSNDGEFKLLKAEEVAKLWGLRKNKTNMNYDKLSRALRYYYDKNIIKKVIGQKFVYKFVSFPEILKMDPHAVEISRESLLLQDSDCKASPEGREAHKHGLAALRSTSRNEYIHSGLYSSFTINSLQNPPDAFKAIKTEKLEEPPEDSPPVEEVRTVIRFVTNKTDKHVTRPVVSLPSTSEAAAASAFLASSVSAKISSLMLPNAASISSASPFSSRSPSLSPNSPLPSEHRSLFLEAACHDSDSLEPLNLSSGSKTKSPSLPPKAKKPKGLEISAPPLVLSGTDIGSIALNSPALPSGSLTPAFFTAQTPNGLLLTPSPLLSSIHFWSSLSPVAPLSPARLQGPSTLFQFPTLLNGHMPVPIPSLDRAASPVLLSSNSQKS
Particulars: protein: recombinant; tags: N-terminal GST; dsDNA, one strand shown. In short, it runs like this:
as §1

In a further assay the target is T7, FEV (Homo sapiens, UniProt Q99581 1-238).
T7 sequence: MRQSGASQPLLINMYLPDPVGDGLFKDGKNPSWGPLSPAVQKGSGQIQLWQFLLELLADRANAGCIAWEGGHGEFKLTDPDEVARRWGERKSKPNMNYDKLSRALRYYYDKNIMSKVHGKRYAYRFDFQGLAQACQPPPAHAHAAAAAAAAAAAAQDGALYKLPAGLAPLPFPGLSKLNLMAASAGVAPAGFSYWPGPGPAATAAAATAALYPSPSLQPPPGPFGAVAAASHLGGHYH
Conditions: protein: recombinant; tags: N-terminal GST; dsDNA, one strand shown. In short, it runs like this:
as §1

Another assay addresses ETV5 (Homo sapiens, UniProt P41161 1-510). Conditions: protein: recombinant; tags: N-terminal GST; dsDNA, one strand shown. In short, it runs like this:
as §1

The target of another assay is HSF1 (Homo sapiens, UniProt Q00613 1-529). Particulars: protein: recombinant; tags: N-terminal GST; chain copies: 3; dsDNA, one strand shown. In short, it runs like this: as §1
Sequence of HSF1 (Q00613 whole entry): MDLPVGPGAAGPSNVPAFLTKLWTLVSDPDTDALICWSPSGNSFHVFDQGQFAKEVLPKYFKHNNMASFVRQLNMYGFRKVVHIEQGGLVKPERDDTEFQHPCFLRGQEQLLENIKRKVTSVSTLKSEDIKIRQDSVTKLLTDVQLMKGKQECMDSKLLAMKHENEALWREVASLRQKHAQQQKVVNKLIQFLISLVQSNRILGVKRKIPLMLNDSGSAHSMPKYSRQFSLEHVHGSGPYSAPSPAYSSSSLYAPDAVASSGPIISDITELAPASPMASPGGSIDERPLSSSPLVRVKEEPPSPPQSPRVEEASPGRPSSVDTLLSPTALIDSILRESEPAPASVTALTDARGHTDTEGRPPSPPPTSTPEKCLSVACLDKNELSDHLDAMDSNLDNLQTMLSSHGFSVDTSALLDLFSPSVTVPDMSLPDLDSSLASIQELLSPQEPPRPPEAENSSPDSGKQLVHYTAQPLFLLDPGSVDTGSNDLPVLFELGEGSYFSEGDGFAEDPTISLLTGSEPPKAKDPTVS
The target of another assay is T8, SPIC (Homo sapiens, UniProt Q8N5J4 1-248).
T8 sequence: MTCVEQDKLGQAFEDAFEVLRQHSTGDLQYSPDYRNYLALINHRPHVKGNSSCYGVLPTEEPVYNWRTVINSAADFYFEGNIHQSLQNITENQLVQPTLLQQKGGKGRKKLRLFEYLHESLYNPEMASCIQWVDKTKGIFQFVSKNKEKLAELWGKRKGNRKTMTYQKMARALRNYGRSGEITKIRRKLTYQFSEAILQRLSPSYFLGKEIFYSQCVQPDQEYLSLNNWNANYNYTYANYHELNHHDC
Conditions: protein: recombinant; tags: N-terminal GST; dsDNA, one strand shown. A digest of the protocol: as §1

In a further assay the target is ELF4 (Homo sapiens, UniProt Q99607 1-663). Particulars: protein: recombinant; tags: N-terminal GST; dsDNA, one strand shown. A digest of the protocol: as §1
Sequence of ELF4 (Q99607 whole entry): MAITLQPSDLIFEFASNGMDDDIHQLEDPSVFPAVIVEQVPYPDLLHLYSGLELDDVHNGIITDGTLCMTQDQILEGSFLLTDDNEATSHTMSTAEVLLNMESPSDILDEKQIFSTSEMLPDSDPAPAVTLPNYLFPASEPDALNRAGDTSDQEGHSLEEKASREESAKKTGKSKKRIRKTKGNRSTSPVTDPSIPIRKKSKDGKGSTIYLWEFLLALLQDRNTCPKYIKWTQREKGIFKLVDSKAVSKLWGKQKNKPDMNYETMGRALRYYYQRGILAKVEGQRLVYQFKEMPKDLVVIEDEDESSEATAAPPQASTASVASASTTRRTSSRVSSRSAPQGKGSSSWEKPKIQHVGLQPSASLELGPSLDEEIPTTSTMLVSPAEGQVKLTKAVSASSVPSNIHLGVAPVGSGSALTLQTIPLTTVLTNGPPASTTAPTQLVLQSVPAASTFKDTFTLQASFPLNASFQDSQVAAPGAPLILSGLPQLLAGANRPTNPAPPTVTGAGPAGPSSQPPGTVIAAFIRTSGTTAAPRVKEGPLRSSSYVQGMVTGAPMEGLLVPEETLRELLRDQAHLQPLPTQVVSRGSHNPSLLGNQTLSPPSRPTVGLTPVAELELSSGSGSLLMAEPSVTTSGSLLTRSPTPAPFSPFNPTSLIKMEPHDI
The target in the next assay is T9, ELK4 (Homo sapiens, UniProt P28324-2 1-405).
T9 sequence: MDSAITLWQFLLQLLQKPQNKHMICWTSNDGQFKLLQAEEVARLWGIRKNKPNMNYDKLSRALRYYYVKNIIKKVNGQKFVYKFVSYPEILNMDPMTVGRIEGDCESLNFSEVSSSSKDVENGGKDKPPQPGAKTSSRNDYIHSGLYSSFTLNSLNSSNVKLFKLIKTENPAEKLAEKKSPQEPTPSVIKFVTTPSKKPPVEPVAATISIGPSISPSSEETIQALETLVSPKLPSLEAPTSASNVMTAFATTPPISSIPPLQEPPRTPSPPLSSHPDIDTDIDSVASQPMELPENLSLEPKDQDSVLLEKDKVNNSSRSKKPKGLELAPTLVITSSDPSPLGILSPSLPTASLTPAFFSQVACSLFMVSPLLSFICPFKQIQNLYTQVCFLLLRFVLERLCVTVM
Conditions: protein: recombinant; tags: N-terminal GST; dsDNA, one strand shown. A digest of the protocol:
as §1

The target of a further assay is T10, ETV2 (Homo sapiens, UniProt O00321 1-342).
T10 sequence: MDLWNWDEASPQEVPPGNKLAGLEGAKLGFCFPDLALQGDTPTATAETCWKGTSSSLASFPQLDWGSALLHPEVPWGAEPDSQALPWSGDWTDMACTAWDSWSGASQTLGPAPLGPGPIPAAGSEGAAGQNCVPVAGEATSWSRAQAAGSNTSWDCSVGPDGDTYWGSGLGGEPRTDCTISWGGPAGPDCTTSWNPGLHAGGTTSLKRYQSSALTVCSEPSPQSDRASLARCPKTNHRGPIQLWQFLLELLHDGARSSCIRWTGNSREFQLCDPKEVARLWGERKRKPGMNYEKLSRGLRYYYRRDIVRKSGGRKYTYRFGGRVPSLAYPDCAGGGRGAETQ
Conditions: protein: recombinant; tags: N-terminal GST; dsDNA, one strand shown. A digest of the protocol:
as §1

In another assay the target is T11, ELF3 (Homo sapiens, UniProt P78545 1-371).
T11 sequence: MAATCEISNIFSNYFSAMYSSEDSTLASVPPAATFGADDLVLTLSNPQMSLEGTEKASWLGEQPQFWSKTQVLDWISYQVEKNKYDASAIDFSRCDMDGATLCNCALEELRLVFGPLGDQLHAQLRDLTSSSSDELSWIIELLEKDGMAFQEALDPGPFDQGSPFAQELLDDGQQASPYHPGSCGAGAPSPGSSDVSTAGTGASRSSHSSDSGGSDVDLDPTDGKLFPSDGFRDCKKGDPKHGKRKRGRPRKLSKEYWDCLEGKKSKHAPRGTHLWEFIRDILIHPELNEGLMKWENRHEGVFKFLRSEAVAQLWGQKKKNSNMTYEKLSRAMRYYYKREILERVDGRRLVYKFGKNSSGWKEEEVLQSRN
Conditions: protein: recombinant; tags: N-terminal GST; dsDNA, one strand shown. In short, it runs like this:
as §1

For another assay, the target named is CRX (Homo sapiens, UniProt O43186 1-299). Conditions: protein: recombinant; tags: N-terminal GST; dsDNA, one strand shown. A digest of the protocol: as §1
Sequence of CRX (O43186 whole entry): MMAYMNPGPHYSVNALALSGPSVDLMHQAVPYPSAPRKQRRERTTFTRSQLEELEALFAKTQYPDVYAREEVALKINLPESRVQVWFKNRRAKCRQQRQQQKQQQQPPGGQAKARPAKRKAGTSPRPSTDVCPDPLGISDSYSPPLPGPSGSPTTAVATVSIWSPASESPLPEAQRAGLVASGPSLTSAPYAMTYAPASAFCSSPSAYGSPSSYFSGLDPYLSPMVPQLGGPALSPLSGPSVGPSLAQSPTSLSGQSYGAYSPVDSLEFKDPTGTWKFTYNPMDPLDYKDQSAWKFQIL
The next assay deals with ETV1 (Homo sapiens, UniProt P50549 1-477). Particulars: protein: recombinant; tags: N-terminal GST; dsDNA, one strand shown. In short, it runs like this:
as §1

Sequence of ETV1 (P50549 whole entry): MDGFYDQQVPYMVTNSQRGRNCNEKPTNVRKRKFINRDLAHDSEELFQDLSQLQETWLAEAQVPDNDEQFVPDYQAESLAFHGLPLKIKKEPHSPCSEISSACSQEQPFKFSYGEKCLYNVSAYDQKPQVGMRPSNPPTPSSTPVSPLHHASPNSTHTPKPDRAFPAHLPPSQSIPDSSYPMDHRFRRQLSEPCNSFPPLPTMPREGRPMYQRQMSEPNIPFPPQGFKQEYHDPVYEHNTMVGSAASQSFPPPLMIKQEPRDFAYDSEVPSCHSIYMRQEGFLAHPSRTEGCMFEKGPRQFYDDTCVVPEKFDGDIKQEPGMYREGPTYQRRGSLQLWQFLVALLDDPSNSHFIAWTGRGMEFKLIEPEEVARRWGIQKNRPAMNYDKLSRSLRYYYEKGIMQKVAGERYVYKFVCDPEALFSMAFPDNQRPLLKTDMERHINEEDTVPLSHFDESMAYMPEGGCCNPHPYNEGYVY
Sequence of ETV5 (P41161 whole entry): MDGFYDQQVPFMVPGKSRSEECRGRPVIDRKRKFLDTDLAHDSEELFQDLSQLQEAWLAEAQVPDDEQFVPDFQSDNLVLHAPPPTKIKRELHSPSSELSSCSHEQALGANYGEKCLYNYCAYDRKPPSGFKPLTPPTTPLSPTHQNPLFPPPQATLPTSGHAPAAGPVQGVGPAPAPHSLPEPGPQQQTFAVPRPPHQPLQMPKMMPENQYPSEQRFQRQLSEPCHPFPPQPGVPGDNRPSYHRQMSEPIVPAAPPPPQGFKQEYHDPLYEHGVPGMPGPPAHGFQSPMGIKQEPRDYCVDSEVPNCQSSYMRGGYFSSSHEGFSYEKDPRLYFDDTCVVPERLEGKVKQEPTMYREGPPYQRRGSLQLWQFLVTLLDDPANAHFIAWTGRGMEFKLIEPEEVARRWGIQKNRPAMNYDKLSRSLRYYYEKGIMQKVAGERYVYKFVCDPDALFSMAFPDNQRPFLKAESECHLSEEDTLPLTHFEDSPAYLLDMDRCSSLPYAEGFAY

On to TCACAA, for which the binding signal with FLI1 was 1.18 fold enrichment (6-mer frequency, TF over GST control); in the assay with ELK1, 1.14 fold enrichment (6-mer frequency, TF over GST control); with GABPA it was 1.21 fold enrichment (6-mer frequency, TF over GST control); with ERG it was 1.11 fold enrichment (6-mer frequency, TF over GST control); in the assay with ELF1 it was 1.23 fold enrichment (6-mer frequency, TF over GST control); with EHF, 1.11 fold enrichment (6-mer frequency, TF over GST control). Moreover, the binding signal is 1.06 fold enrichment (6-mer frequency, TF over GST control) in the assay with SPI1; 1.13 fold enrichment (6-mer frequency, TF over GST control) with SPIB; 1.17 fold enrichment (6-mer frequency, TF over GST control) in the assay with ELK3; 1.14 fold enrichment (6-mer frequency, TF over GST control) with FEV; 1.12 fold enrichment (6-mer frequency, TF over GST control) with ETV5; 1.03 fold enrichment (6-mer frequency, TF over GST control) in the assay with HSF1. For the same sequence, the binding signal is 1.18 fold enrichment (6-mer frequency, TF over GST control) with SPIC; 1.12 fold enrichment (6-mer frequency, TF over GST control) with ELF4; 1.21 fold enrichment (6-mer frequency, TF over GST control) in the assay with ELK4; 1.16 fold enrichment (6-mer frequency, TF over GST control) with ETV2; 1.15 fold enrichment (6-mer frequency, TF over GST control) with ELF3; 1.09 fold enrichment (6-mer frequency, TF over GST control) with CRX. Further, in the assay with ETV1, the binding signal was 1.13 fold enrichment (6-mer frequency, TF over GST control).

Values taken from paper PMC7862700, “An all-to-all approach to the identification of sequence-specific readers for epigenetic DNA modifications on cytosine”.
